Each structure is given as a SMILES string. Hit rate of the full screen: of about 85,000 compounds, about 5,100 (6%) were called active. Shown is part of a subset that was picked to be rich in actives. Values without a mark were called inactive.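 The calls were made as follows: active = viability at or below 40%; inactive = viability above 40%.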

This assay can be described thus: proliferation blockers of H69AR lung cancer cells, primary screen, cell-based, human, 86K library (AID 598).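 Also: multidrug resistant small cell line overexpressing MRP-1 efflux transporter; 100% = mean luminescence of untreated control wells.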 The note with it: H69AR lung tumor viability, ATP luminescence, 72 h; at 10 µM; hits give low values.
Consider `O=C(C(NS(=O)(=O)c1cccc2nsnc12)c1ccccc1)N1CCN(c2ccccc2)CC1` (stereo not drawn), for which the viability – broadly, a read-out of living cells in per cent, often relative to untreated cells – is 52.6%. The value for `Cc1cc2nnc(SCC(=O)N3CCN(c4ccccc4)CC3)n2c(N)n1` was 64.4%; that for `CCCc1[nH]nc2c1C(c1ccc(Br)s1)C(C#N)=C(N)O2` (stereo not drawn) was 1.42% (active). Take `CCOC(=O)c1cc2n(c1C)-c1ccccc1C2=O`: the viability is 90.3%. Under `CCN(CC(=O)NC1CCS(=O)(=O)C1)c1nc(-c2cccnc2)nc2ccccc12` (stereo not drawn) stands 89.7%. The value for `CC(C)c1ccc(OCC(O)Cn2cnc3ccccc32)cc1` (stereo not drawn) was 82.6%; that for `O=C(CCn1c(SCC(=O)c2ccccc2)nc2ccccc2c1=O)NCc1ccc(F)cc1` was 97.6%; that for `O=C1C2C3C=CC(C4CC34)C2C(=O)N1/N=C/c1ccc(-c2ccccc2[N+](=O)[O-])o1` (stereo not drawn) was 86.5%. As for `COc1ccc(-c2nnc(SCC(=O)c3ccc4c(c3)OCCO4)o2)cc1`, the viability was 102%.

For `O=C(CCc1ccccc1)NCc1cccnc1`, the viability was 97.5%. Under `COc1cc(OC)c(NC(=O)c2ccc(Br)o2)cc1Cl` stands 58.5%; under `Cc1cc2nc(SCCN3CCOCC3)[nH]c2cc1C`, 109%.

Turning to `CCCCc1nc(NCCN)c(C#N)c2c1CSC(C)(C)C2`, the viability was 1.08% (active). For the molecule `COc1nc(NC2CCCCC2)nc(N2CCCCCC2)n1`, the viability was 61.9%. Consider `O=C(CCCn1c(SCC(=O)c2ccccc2)nc2ccccc2c1=O)NCC1CCCO1` (stereo not drawn), for which the viability is 76.5%. For the molecule `Cc1cc(=O)oc2cc(NC(=O)C3CC(=O)N(Cc4ccccc4)C3)ccc12` (stereo not drawn), the viability was 96.1%.

`O=C(Nc1nncs1)c1cccc(S(=O)(=O)N2CCCCC2)c1`: the viability is 94.8%.

As for `O=S(=O)(NCCc1ccccc1)c1ccccc1`, the viability was 103%. Turning to `CCOc1ccc(NC(=O)C2CCCN(C(=O)Nc3ccccc3)C2)cc1` (stereo not drawn), the viability is 79.5%. For `CCOn1c(SC(C)C)nc2ccccc2c1=O`, the viability is 103%. Take `CCCSc1nc2c(c(=O)[nH]c(=O)n2C)n1CCc1ccccc1`: the viability is 74%. Under `COc1ccc(C2CC(c3ccccc3)Nc3ncnn32)cc1` (stereo not drawn) stands 90.5%; under `Cc1cc(C)c2c(n1)nn1c(N3CCN(c4cccc(Cl)c4)CC3)cc(C)nc21`, 17.6% (active); under `C=CCn1c(CSc2nc3ccccc3s2)nnc1SCC(=O)NCc1ccco1`, 54.6%. The value for `Cn1c(SCC(=O)C(C)(C)C)nnc1-c1ccccn1` was 98.3%. Under `O=C(CSc1nnc(-c2cccnc2)n1CCc1ccccc1)NCc1ccccc1` stands 89.6%; under `COc1ccc(C(=O)OCC(=O)NCC2CCCCC2)cc1S(=O)(=O)N1CCCc2ccccc21`, 72.3%; under `CC1CCc2sc3nc(N4CCN(CCO)CC4)n4ncnc4c3c2C1` (stereo not drawn), 33.1% (active).

`Cn1c(=O)c2c(ncn2CC(COCc2ccccc2Cl)OCc2ccccc2Cl)n(C)c1=O` (stereo not drawn): the viability is 77.7%. Take `COC(=O)Nc1nc2ccc(Sc3ccccc3)cc2[nH]1`: the viability is 17.5% (active). Under `O=C(NCc1ccccc1)C1CCCN(S(=O)(=O)c2cccs2)C1` (stereo not drawn) stands 95.6%; under `CC(=O)C1=C(C)NC(C)=C(C(C)=O)C1c1cn(-c2ccccc2)nc1-c1cccs1`, 93.4%. As to `COc1ccc(-c2nn(-c3ccccc3)cc2C(=O)Nc2nccs2)cc1OC`, the viability was 17.2% (active).

With `Cc1cc(O)cc(O)c1C(=O)Cc1cnn(-c2ccccc2)c1`, the viability is 79.8%. Under `COc1cccc(NC(=O)CN2CCN(c3nc(-c4cccc(OC)c4)cs3)CC2)c1` stands 93.2%; under `Cc1cc(SCC(=O)c2ccccc2)nc(SCC(=O)c2ccccc2)n1`, 72.1%. The value for `CCSc1ccccc1C(=O)NCc1ccc(OC)cc1` was 92.6%.

As for `CC(=O)CCS(=O)(=O)c1ccc(C)c(C)c1`, the viability is 1.25% (active).

For the molecule `CC(C)C(NC(=O)c1ccc(Cl)cc1)C(=O)O` (stereo not drawn), the viability was 111%. Under `CCCn1nnc(NC(=O)COc2ccc(CC)cc2)n1` stands 95.5%; under `O=C(CSCc1c(F)cccc1Cl)NCC1CCCO1` (stereo not drawn), 90.5%.

For `Fc1ccc2nc(Nc3nc4c(s3)CCCC4)sc2c1`, the viability was 36.1% (active). `Cc1cccc(C)c1OC(=O)CSc1nnc(-c2ccccc2)o1`: the viability is 98.4%. The value for `CCOc1c(Br)cc(/C=C2\C(=O)N(CCC#N)N=C2C)cc1OC` was 26.2% (active); that for `O=C(O)c1ccc(COCC(F)(F)F)cc1` was 98.2%. Under `CCS(=O)(=O)c1ccc2oc(SCC(=O)N3c4ccccc4CC3C)nc2c1` (stereo not drawn) stands 63.3%; under `COc1ccc(-c2nn(-c3ccccc3)cc2C(=O)Nc2nc(CC(C)=O)ns2)cc1`, 86.5%.

As for `CCC/C(O)=C1\C(=O)CC(C)(C)CC1=Nc1ccccc1OC`, the viability is 28.2% (active). Under `Cc1nnc(SC(C)C(=O)Nc2ccc(S(=O)(=O)NC3CCCCC3)cc2)s1` (stereo not drawn) stands 90.2%. Take `COc1ccc(C(=O)N(Cc2ccc(N(C)C)cc2)C2CCS(=O)(=O)C2)cc1` (stereo not drawn): the viability was 80.1%. `CCOc1ccc(S(=O)(=O)NCCSc2ccccc2)cc1`: the viability is 105%. Under `Cc1nn(Cc2ccccc2)c2c1C(c1ccccc1)C(C#N)=C(N)O2` (stereo not drawn) stands 76.3%; under `Cc1ccc(-c2noc(CC(c3ccccc3)c3ccccc3)n2)cc1`, 97.1%. The value for `Cc1ccc(-c2csc(SCC(=O)Nc3cc(C)on3)n2)cc1` was 87.9%; that for `CCC(c1nnnn1C(C)(C)C)N(Cc1cc2cccc(C)c2n2nnnc12)C1CCCC1` (stereo not drawn) was 78.9%; that for `CN(C)CCSc1nc(N)c2c3c(sc2n1)COC(C)(C)C3` was 91.2%.

For `CCOc1cc(N2CCOCC2)c(OCC)cc1NC(=O)COC(=O)[C@H](Cc1c[nH]c2ccccc12)NC(C)=O`, the viability was 71.8%. `CCn1c(C)nc2cc(C(=O)NNS(=O)(=O)c3ccc(C)cc3C)ccc21`: the viability was 95.5%.

On to `COc1ccc(S(=O)(=O)N/N=C\c2ccc(OC)c(COc3ccc(C)cc3[N+](=O)[O-])c2)cc1`, for which the viability is 29.6% (active). The value for `CC(C)CCNC(=O)CC1C(=O)N(Cc2ccccc2)C(C)c2nc3ccccc3n21` (stereo not drawn) was 102%; that for `CN(C)S(=O)(=O)c1cccc(C(=O)Nc2cccnc2)c1` was 89.9%. The value for `CCOC(=O)c1ccc2c(c1)nc(C)n2CC` was 113%; that for `COc1ccc(C2C(C#N)=C(/N=C/N3CCOCC3)OC3=C2C(=O)CC(C)(C)C3)cc1OC` (stereo not drawn) was 96.7%.

Values taken from PubChem BioAssay AID598 (SRMLSC, 2007).
